Sfp PPTase inh – qHTS Assay for Inhibitors of Bacillus subtilis Sfp phosphopantetheinyl transferase (PPTase) | 310,000 tested, 3.5% active | Biochemical Sfp PPTase activity, qHTS | Potency, µM, usual class: inhibitors | AID 1490, 2009;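 also: the enzyme is Sfp with the accession as filed and its product quenches rhodamine fluorescence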
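Fluorescence-quenching assay with 15 nM Sfp, 5 uM rhodamine-CoA and 12.5 uM BHQ-2-labelled ybbR peptide in pH 7.6 Hepes/MgCl2 buffer. Enzyme was pre-incubated with compound for 15 min at room temperature. Rate was taken from the 30-min fluorescence change (525/598 nm).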
BAZ2B inh – qHTS Assay for Inhibitors of BAZ2B; AlphaScreen BAZ2B-H3K14Ac peptide displacement; Potency, µM (top dose mostly 114 µM), most hits filed as inhibitors; 360,000 tested, 4.4% active; also: nearly all actives have a fitted effect of over 60% in size
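BAZ2B (50 nM) with biotin-H3(5-23)K14Ac peptide (50 nM) in PBS pH 7.4, 0.01% Tween-20, preformed 30 min, then compound 30 min at room temperature; top concentration 110uM. AlphaScreen streptavidin donor/nickel chelate acceptor beads (10 ug/mL final), 20 min dark, signal read.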
JMJD2A Tudor – qHTS Assay for Inhibitors of JMJD2A-Tudor Domain; AlphaScreen JMJD2A-Tudor / H3K4me3 peptide binding; Potency, µM (doses to about 114 µM), most hits filed as inhibitors; 390,000 tested, 4.4% active; also: nearly all actives have a fitted effect of over 50% in size
G9a block – qHTS Assay for Inhibitors of Histone Lysine Methyltransferase G9a. Histone-lysine N-methyltransferase EHMT2 (Homo sapiens), Q96KQ7. G9a H3K9 monomethylation, AlphaScreen, 2 h. Potency, µM (doses to about 102 µM), actives largely listed as inhibitors. 350,000 tested, 8.8% active. AID 504332, 2011; also: nearly all actives have a fitted effect of over 75% in size
Target sequence (Q96KQ7 913-1193 limits assumed): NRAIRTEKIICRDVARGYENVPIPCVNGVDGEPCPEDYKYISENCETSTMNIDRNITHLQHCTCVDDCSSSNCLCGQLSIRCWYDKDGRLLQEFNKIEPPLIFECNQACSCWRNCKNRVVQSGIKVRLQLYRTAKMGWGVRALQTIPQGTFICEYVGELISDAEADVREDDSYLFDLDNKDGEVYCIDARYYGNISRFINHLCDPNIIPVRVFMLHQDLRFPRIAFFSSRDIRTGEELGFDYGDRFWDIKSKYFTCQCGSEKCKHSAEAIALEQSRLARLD
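Using a bead-based AlphaScreen, monomethylated H3K9 product from 2 h room-temperature reactions (G9a 20 nM, peptide 500 nM, SAM 20 uM) was detected with 0.5 ug/mL rabbit anti-H3K9me1 antibody.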
PLK1 PBD inh – qHTS for Inhibitors of PLK1-PDB (polo-like kinase 1 - polo-box domain): Primary Screen | Potency, µM, actives largely listed as inhibitors | AID 720504, 2013 | Serine/threonine-protein kinase PLK1 (Homo sapiens), P53350 | 360,000 tested, 2.8% active | Plk1 PBD binding of FITC phosphopeptide, fluorescence polarization; also: series mostly up to about 57 µM; nearly all actives have a fitted effect of over 65% in size
HP1b binding inh – HTS for Inhibitors of HP1-beta Chromodomain Interactions with Methylated Histone Tails; Chromobox protein homolog 1 (Homo sapiens), P83916; Potency, µM (titrated, usually from 114 µM), hits mostly inhibitors; 390,000 tested, 0.56% active; AlphaScreen HP1-beta / biotin-H3K9me3 peptide binding; also: nearly all actives have a fitted effect of over 70% in size
Target sequence (P83916 whole entry, looked up): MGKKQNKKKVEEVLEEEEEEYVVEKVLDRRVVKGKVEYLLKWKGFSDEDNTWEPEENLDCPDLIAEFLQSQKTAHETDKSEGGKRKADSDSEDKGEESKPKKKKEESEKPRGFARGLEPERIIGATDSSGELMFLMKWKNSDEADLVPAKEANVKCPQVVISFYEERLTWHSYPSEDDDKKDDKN
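Compound inhibition of the preformed complex between 50 nM HP1-beta and 50 nM biotinylated H3K9me3 peptide was read by AlphaScreen. Buffer was PBS pH 7.4 with 0.01% Tween-20. Incubations ran 30 min at room temperature, with 10 ug/mL donor/acceptor beads.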
Numbers stand for hits; ! = not active in a repeat; [ ] = another dose, or the depositor's remark. Most compounds without a hit are left out; they make up all but 12% or so of the library. Calls follow the shape of the dose curve; as a rule, active = well fitted curve in the direction sought with a large enough effect; inconclusive = small, poorly fitted or top-dose-only effect, or another doubt; inactive = no such curve, though single readings can be large; an effect the other way counts as inactive or inconclusive.

For O=C(O)COc1ccc(Br)cc1C(c1c(C(=O)O)[nH]c2ccccc12)c1c(C(=O)O)[nH]c2ccccc12 the results were Sfp PPTase inh inactive, BAZ2B inh inactive, JMJD2A Tudor inactive, PLK1 PBD inh 27µM and HP1b binding inh inactive.
For COc1ccc(CCNCc2ccccc2F)cc1 the results were Sfp PPTase inh inactive, BAZ2B inh 44.7µM, JMJD2A Tudor 20µM, G9a block inactive, PLK1 PBD inh inactive and HP1b binding inh inactive.
`CCN1C(=O)C(=C2C=C(C)OC(C)=C2)C(=O)N(CC)C1=S` gave Sfp PPTase inh inactive, BAZ2B inh inactive, JMJD2A Tudor inactive, G9a block inactive, PLK1 PBD inh inactive and HP1b binding inh inactive.
CC(=O)Nc1ccc(N(C(=O)Cn2nnc3ccccc32)C(C(=O)NC2CCCC2)c2ccc(O)c(O)c2)cc1 (stereo not given) was read as Sfp PPTase inh inactive, BAZ2B inh inactive, JMJD2A Tudor inactive, G9a block 50µM, PLK1 PBD inh inactive and HP1b binding inh inactive.
Screening CCOC(=O)[C@]12Cc3cc(OC)ccc3[C@H]1N(C1CCCCC1)C(=O)c1ccccc12 returned PLK1 PBD inh 3µM.
`CCOc1ccc(CN(CCc2ccc3c(c2)OCO3)Cc2cccc(Br)c2)cc1` gave BAZ2B inh inconclusive, JMJD2A Tudor 5.01µM, G9a block inconclusive and HP1b binding inh inconclusive.
`COc1ccccc1CNCCc1cccc(Cl)c1` gave PLK1 PBD inh inactive.
COc1ccc(C(c2nnnn2C2CCCCC2)N2CCC3(CC2)C(=O)NCN3c2ccccc2)cc1 (stereo not given) was read as PLK1 PBD inh inactive.
CN1CN(c2ccccc2)C2(CCN(CCCSc3ccccc3NC(=O)/C=C/c3ccccc3)CC2)C1=O was read as JMJD2A Tudor 40µM, PLK1 PBD inh inactive and HP1b binding inh inconclusive.
COc1cc(OC)c(OC)cc1CNCCc1ccc(F)cc1 was read as Sfp PPTase inh inactive, BAZ2B inh inactive, JMJD2A Tudor 63.1µM, PLK1 PBD inh inactive and HP1b binding inh inactive.
Screening CCOc1ccc(CCNC(=O)c2cc3c(-c4ccc(OC)c(OC)c4)nn(C)c3s2)cc1OCC returned JMJD2A Tudor inconclusive, G9a block inconclusive and HP1b binding inh inactive.
Screening O=[N+]([O-])c1ccc(NCc2ccccc2)c2nonc12 returned Sfp PPTase inh inactive, BAZ2B inh inactive, JMJD2A Tudor inactive, G9a block inactive, PLK1 PBD inh 0.844µM and HP1b binding inh inactive.
`Brc1ccccc1` gave Sfp PPTase inh inactive, BAZ2B inh inactive, JMJD2A Tudor inactive, G9a block inactive, PLK1 PBD inh inactive and HP1b binding inh inactive.
CN(C)C1C(=O)C(C(N)=O)=C(O)[C@@]2(O)C(=O)C3=C(O)c4c(O)cccc4[C@@](C)(O)C3[C@H](O)C12 (stereo not given in full) was read as Sfp PPTase inh 56µM.
Cn1cc(C(=O)C(=O)N[C@H]2CN3CCC2CC3)c2ccccc21 was read as Sfp PPTase inh 56µM! and G9a block inactive.
CCN1C(=O)C(=Cc2cc(C)n(C3CC3)c2C)C(=O)N(CC)C1=S was read as Sfp PPTase inh inconclusive, BAZ2B inh inactive, JMJD2A Tudor inactive, G9a block 50.1µM, PLK1 PBD inh inactive and HP1b binding inh inactive.
For Cc1ccc(CN2CC3CC(C2)c2cccc(=O)n2C3)cc1 (stereo not given) the results were Sfp PPTase inh inactive, BAZ2B inh inactive, JMJD2A Tudor inactive, G9a block inactive[12.7 µM], PLK1 PBD inh inactive and HP1b binding inh inactive.
For COc1cc(C)c(-c2nc(CN3C[C@@H]4C[C@@H](C3)c3cccc(=O)n3C4)c(C)o2)cc1C the results were Sfp PPTase inh inactive, BAZ2B inh inactive, JMJD2A Tudor inactive, G9a block inconclusive, PLK1 PBD inh inactive and HP1b binding inh inactive.
`COc1cccc(C2Nc3ccccc3C(=O)N2Cc2ccccc2)c1` (stereo not given) gave JMJD2A Tudor inactive, PLK1 PBD inh inactive and HP1b binding inh inactive.
For COC(=O)C1=C(c2c(C)noc2C)C[C@@H]2CC[C@H]1N2C(=O)NC1CCCCC1 the results were BAZ2B inh inactive, JMJD2A Tudor inactive, G9a block inactive[0.501 µM], PLK1 PBD inh inactive and HP1b binding inh inactive.
For O=C(Nc1ccc2c(c1)OCO2)c1cccn(Cc2cccc([N+](=O)[O-])c2)c1=O the results were BAZ2B inh inactive, JMJD2A Tudor inactive, G9a block inactive and HP1b binding inh inactive.
`CC1CCCCN1C(=O)Cn1cc(C=C2C(=O)N(C)C(=O)N(C)C2=O)c2ccccc21` (stereo not given) gave Sfp PPTase inh inactive, BAZ2B inh inactive, JMJD2A Tudor inactive, G9a block inconclusive, PLK1 PBD inh 17µM and HP1b binding inh inactive.
CC1=CC(=C2C(=O)NC(=S)NC2=O)C=C(C(F)(F)F)N1Cc1ccccc1 was read as Sfp PPTase inh inactive, BAZ2B inh inactive, JMJD2A Tudor inactive, G9a block 79µM, PLK1 PBD inh inactive and HP1b binding inh inactive.
Screening C=CCn1c(O)c(C(CC)=NCc2cccnc2)c(=O)[nH]c1=O returned Sfp PPTase inh inactive, BAZ2B inh inactive, JMJD2A Tudor inactive, G9a block inactive, PLK1 PBD inh inactive and HP1b binding inh inactive.
`C[C@@H](CO)NC(=O)[C@@H]1C=C2c3cccc4[nH]cc(c34)C[C@H]2N(C)C1` gave Sfp PPTase inh inactive.
Screening COC(=O)C(O)C(O)(CCC(C)C)C(=O)OC1C(OC)=CC23CCCN2CCc2cc4c(cc2C13)OCO4 (stereo not given) returned Sfp PPTase inh inactive and G9a block inactive.
`CN1C[C@@H](CS(=O)(=O)N(C)C)C[C@@H]2c3cccc4c3c(cn4C)C[C@H]21` gave G9a block inactive[12.7 µM].
For COc1cc(O)c2c(c1)/C=C/C[C@H](O)[C@H](O)C(=O)CCC[C@H](C)OC2=O the results were PLK1 PBD inh inactive.
Screening Cc1cc(C=C2C(=O)N(C)C(=S)N(C)C2=O)c(C)n1C1CCCC1 returned Sfp PPTase inh 56.2µM, BAZ2B inh inconclusive, JMJD2A Tudor inconclusive, G9a block 11.2µM, PLK1 PBD inh inconclusive and HP1b binding inh inactive.
For O=C(c1cc(Cl)cc(Cl)c1)N1Cc2ccccc2-n2nncc2C1 the results were PLK1 PBD inh inactive.
O=c1[nH]c(O)c(N=Nc2ccc3c(c2)OCCO3)c(=O)[nH]1 was read as Sfp PPTase inh inactive, BAZ2B inh inconclusive, JMJD2A Tudor inconclusive, G9a block 50.1µM, PLK1 PBD inh inactive and HP1b binding inh inactive.
`Cc1c(N)cccc1N` gave BAZ2B inh inactive, JMJD2A Tudor inactive, G9a block inactive[0.501 µM], PLK1 PBD inh inactive and HP1b binding inh inactive.

High-throughput results deposited in PubChem BioAssay by National Center for Advancing Translational Sciences (NCATS).
